hgDAF12 agonist: H. glycines DAF-12 receptor agonists, primary screen, cell-based, luminescence, HEK293, GAL4 fusion, UAS-luciferase; AID 687014, 2013; 1.8% of 370,000 active; activation, % at 6.8 µM; HEK293 GAL4-hgDAF12 UAS-luciferase reporter, agonist luminescence; normalized to butyrate control; Nuclear hormone receptor DAF-12 (Heterodera glycines), GAL4 fusion;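 active = activation above a cutoff set at the mean of all screened compounds plus 3 SD, cut at about 10% in these data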;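 note: 0% = DMSO wells and 100% = sodium butyrate wells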
DAX1 inh-1: DAX1 (NR0B1) inhibitors on StAR promoter, primary screen, cell-based, luminescence, SF-1 (NR5A1), full-length DAX-1; 1.1% of 370,000 active; HEK293T StAR-luciferase reporter, SF-1/DAX-1 repression relief; inhibition, % at 6.8 µM;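 active = inhibition above the mean over all tested compounds plus 3 SD, cut at about 3.6% in these data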;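 note: 0% = DAX-1 cells with DMSO and 100% = cells lacking DAX-1 with DMSO; higher inhibition means more luminescence from relief of DAX-1 repression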
DAX1 inh-2: DAX1 (NR0B1) inhibitors, primary screen, cell-based, HEK293, Gal4-DAX1, luciferase luminescence; Nuclear receptor subfamily 0 group B member 1 (Homo sapiens), P51843; HEK293 Gal4-DAX1 luciferase reporter; inhibition, % at 6.75 µM; 0.99% of 340,000 active;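 active = inhibition above the mean over all tested compounds plus 3 SD, cut at about 4.2% in these data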;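 note: 0% = DAX1-transfected cells with DMSO and 100% = empty-vector control cells with DMSO; inhibition shows as a rise in luminescence from relieved DAX1 repression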
Target sequence (P51843 207-470 limits assumed): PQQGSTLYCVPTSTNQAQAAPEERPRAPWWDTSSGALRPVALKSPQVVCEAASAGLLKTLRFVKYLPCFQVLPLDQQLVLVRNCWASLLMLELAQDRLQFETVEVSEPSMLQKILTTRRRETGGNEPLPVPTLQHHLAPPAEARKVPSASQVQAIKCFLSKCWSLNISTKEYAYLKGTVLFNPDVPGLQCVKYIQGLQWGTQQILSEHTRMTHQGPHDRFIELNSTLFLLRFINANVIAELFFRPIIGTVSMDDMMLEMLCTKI
ssDAF-12 act: S. stercoralis DAF-12 nuclear receptor activators, primary screen, cell-based, luminescence, HEK293, GRIP1 co-expression, lit1-tk-luc; HEK293 ssDAF-12/GRIP1 lit1-tk-luc reporter; % of 3 µM dafachronic acid response; 1% of 370,000 active; activation, % at 6.8 µM; Nuclear hormone receptor DAF-12 (Strongyloides stercoralis); AID 652126, 2013;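 active = activation above the mean over all tested compounds plus 3 SD, cut at about 0.9% in these data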;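 note: 0% = DMSO-only wells and 100% = 3 µM delta7-dafachronic acid wells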
hcDAF-12 act: H. contortus DAF-12 nuclear receptor activators, primary screen, cell-based, luminescence, HEK293, lit1-tk-luc reporter. HEK293 hcDAF-12 lit1-tk-luc reporter; 0% DMSO, 100% Δ7-dafachronic acid. activation, % at 6.8 µM. 1.4% of 370,000 active;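 active = activation above the mean of all tested compounds plus 3 SD, cut at about 5.5% in these data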;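 note: 100% = response to 3 µM Δ7-dafachronic acid high control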
LXRb hcDAF ctr: LXR agonists, Gal4 luciferase reporter, confirmation, counter-screen for hcDAF-12 agonist project, cell-based, luminescence, HEK293, H. contortus campaign. shares compounds with hcDAF-12 act. AID 743027, 2013. 3,400 tested, under 10 active. HEK293 Gal4-LXR tk-luc reporter, 24 h; normalized: DMSO 0%, positive control 100%. activation, % at 6.8 µM;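 active = mean percent activation of the reporter above a cutoff set as the average over tested compounds plus their standard deviation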
Target sequence (P55055 whole entry, looked up, the tested form may be a part): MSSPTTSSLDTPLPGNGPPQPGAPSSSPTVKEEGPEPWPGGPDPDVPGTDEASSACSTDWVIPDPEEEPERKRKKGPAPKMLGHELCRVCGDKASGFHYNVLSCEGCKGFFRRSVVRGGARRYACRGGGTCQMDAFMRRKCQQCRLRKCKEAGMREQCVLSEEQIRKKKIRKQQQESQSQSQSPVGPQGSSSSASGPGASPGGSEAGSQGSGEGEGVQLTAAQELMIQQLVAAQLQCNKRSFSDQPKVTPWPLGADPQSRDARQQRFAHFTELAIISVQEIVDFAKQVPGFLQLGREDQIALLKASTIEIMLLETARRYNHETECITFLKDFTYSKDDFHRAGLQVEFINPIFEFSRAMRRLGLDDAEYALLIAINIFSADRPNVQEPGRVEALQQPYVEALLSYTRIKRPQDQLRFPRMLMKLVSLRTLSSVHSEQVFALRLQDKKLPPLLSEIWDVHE
hcDAF12 conf: H. contortus DAF-12 receptor agonists, confirmation, cell-based, luminescence, HEK293, lit1-tk-luc, triplicate. HEK293 hcDAF-12 lit1-tk-luc reporter; % of Δ7-dafachronic acid response. AID 743032, 2013. 61% of 3,400 active. activation, % at 6.8 µM. shares compounds with hcDAF-12 act;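 active = mean activation across triplicate tests above the threshold derived from the earlier primary screen, cut at about 5.5% in these data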;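 note: 0% = DMSO only wells and 100% = 3 µM Δ7-dafachronic acid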
Active calls of the source: *. Rows were chosen to be rich in hits. Some 4.1% of all compounds tested hit in one or more screens of this group.

Results for Cn1cc(/C=N\NC(=O)c2cccs2)c2ccccc21 ?
hgDAF12 agonist: 13*; DAX1 inh-1: 3; DAX1 inh-2: 6.1*; ssDAF-12 act: 0; hcDAF-12 act: 6.8*; LXRb hcDAF ctr: 1; hcDAF12 conf: 4

What do the screens show for `Nc1cc2[nH]c(=O)c3ccccc3c2cc1Br`?
hgDAF12 agonist: 3; DAX1 inh-1: 3.7*; DAX1 inh-2: 2; ssDAF-12 act: 1.1*; hcDAF-12 act: 9.7*; LXRb hcDAF ctr: 0; hcDAF12 conf: 9.3*

What do the screens show for `O=C(COc1ccc(F)cc1Cl)Nc1nnc(-c2ccc(F)c(F)c2)o1`?
hgDAF12 agonist: 7; ssDAF-12 act: -1; hcDAF-12 act: 2

What do the screens show for `CC(=O)NCc1ccc(S(=O)(=O)N/N=C/c2ccc(Br)cc2)cc1`?
hgDAF12 agonist: -1; DAX1 inh-1: 0; DAX1 inh-2: 0; ssDAF-12 act: 0; hcDAF-12 act: 9.0*; LXRb hcDAF ctr: 0; hcDAF12 conf: 2

What do the screens show for `O=C1c2ccccc2CC1Sc1nnc(-c2ccccn2)o1` (stereo not drawn)?
hgDAF12 agonist: 7; DAX1 inh-1: 0; DAX1 inh-2: -1; ssDAF-12 act: 0; hcDAF-12 act: 6.7*; LXRb hcDAF ctr: 0; hcDAF12 conf: 5

How did Cc1ccc2nc(Br)c3c(c2c1)OC(CBr)C3 (stereo not drawn) do in these assays?
hgDAF12 agonist: 1; DAX1 inh-1: 0; DAX1 inh-2: -1; ssDAF-12 act: -2; hcDAF-12 act: 7.4*; LXRb hcDAF ctr: 0; hcDAF12 conf: 0

Results for Cc1csc(NC(=O)c2nc3nc(C)cc(C)n3n2)n1 ?
hgDAF12 agonist: 9; DAX1 inh-1: 2; DAX1 inh-2: 3; ssDAF-12 act: 0; hcDAF-12 act: 4

Results for COCc1[nH]nc2c1C(c1ccc3c(c1)OCO3)N(c1ccc(OC)cc1)C2=O (stereo not drawn) ?
hgDAF12 agonist: 2; DAX1 inh-1: -1; ssDAF-12 act: -1; hcDAF-12 act: 0

Results for Cc1ccc(C(=O)Nc2ccc(C(=O)N/N=C/c3c[nH]c4ccccc34)cc2)cc1 ?
hgDAF12 agonist: 4; DAX1 inh-1: -1; DAX1 inh-2: 1; ssDAF-12 act: 0; hcDAF-12 act: 7.3*; LXRb hcDAF ctr: 0; hcDAF12 conf: 7.2*

Results for COc1ccc(C2OC(=O)C(C)(C)C(=O)C2(C)C)cc1OC (stereo not drawn) ?
hgDAF12 agonist: -1; DAX1 inh-1: 0; DAX1 inh-2: 1; ssDAF-12 act: -1; hcDAF-12 act: -1

What do the screens show for `Oc1c(/C=N/Nc2cccc3cccnc23)ccc2ccccc12`?
hgDAF12 agonist: 0; DAX1 inh-1: 1; DAX1 inh-2: 1; ssDAF-12 act: 0; hcDAF-12 act: 1

How did COC(=O)C(Cc1c[nH]c2ccccc12)NC(C)=O (stereo not drawn) do in these assays?
hgDAF12 agonist: 4; DAX1 inh-1: 0; DAX1 inh-2: 1; ssDAF-12 act: 0; hcDAF-12 act: 0

What do the screens show for `COc1ccc(C(=O)/C=C/c2ccc(OC3CSC3)cc2)cc1OC`?
hgDAF12 agonist: 0; DAX1 inh-1: -1; DAX1 inh-2: -1; ssDAF-12 act: -1; hcDAF-12 act: -2

What do the screens show for `Clc1cccc(-c2nc(-c3ccccn3)no2)c1`?
hgDAF12 agonist: 4; DAX1 inh-1: 1; DAX1 inh-2: -5; ssDAF-12 act: 0; hcDAF-12 act: 9.7*; LXRb hcDAF ctr: 1; hcDAF12 conf: 12*

How did Cc1ccc2nc(NC(=S)NC(=O)c3cccs3)sc2c1 do in these assays?
hgDAF12 agonist: 11*; DAX1 inh-1: 1; DAX1 inh-2: 2; ssDAF-12 act: 0.9*; hcDAF-12 act: 7.2*; LXRb hcDAF ctr: 1; hcDAF12 conf: 15*

Results for CN(C)CCn1c(NC(=O)c2ccc(Cl)cc2)nc2ccccc21 ?
hgDAF12 agonist: 5; DAX1 inh-1: 3.8*; DAX1 inh-2: 1; ssDAF-12 act: 0; hcDAF-12 act: 7.1*; LXRb hcDAF ctr: 1; hcDAF12 conf: 9.9*

What do the screens show for `COCCCNc1nc2c(-c3ccc(C)cc3)nnn2c2ccccc12`?
hgDAF12 agonist: 12*; DAX1 inh-1: 1; DAX1 inh-2: 2; ssDAF-12 act: 3.6*; hcDAF-12 act: 8.0*; LXRb hcDAF ctr: 0; hcDAF12 conf: 8.0*

How did O=C(O)c1cc(N/N=C/c2cccc3ccccc23)ccc1Cl do in these assays?
hgDAF12 agonist: 1; DAX1 inh-1: 0; DAX1 inh-2: 2; ssDAF-12 act: 0; hcDAF-12 act: 8.4*; LXRb hcDAF ctr: 1; hcDAF12 conf: 8.2*

How did C/C(CC(=O)Nc1ccccn1)=N\NC(=O)c1ccccc1O do in these assays?
hgDAF12 agonist: -1; DAX1 inh-1: 0; DAX1 inh-2: 1; ssDAF-12 act: 1.0*; hcDAF-12 act: 11*; LXRb hcDAF ctr: 0; hcDAF12 conf: 9.1*

How did COc1ccccc1NC(=O)OC1CC2CC1[C@H]1CCCCN1[C@H]2C (stereo partly drawn) do in these assays?
hgDAF12 agonist: 1; DAX1 inh-1: 1; ssDAF-12 act: 0; hcDAF-12 act: 0

What do the screens show for `COc1ccc2c(c1)[nH]c1c(=O)n(N)cnc12`?
hgDAF12 agonist: 1; DAX1 inh-1: 1; DAX1 inh-2: 5.7*; ssDAF-12 act: 1; hcDAF-12 act: 9.7*; LXRb hcDAF ctr: 0; hcDAF12 conf: 6.4*

How did Cc1ccc(C(=O)C[n+]2ccc3ccccc3c2)cc1 do in these assays?
hgDAF12 agonist: 7; DAX1 inh-1: 1; DAX1 inh-2: 2; ssDAF-12 act: 1.3*; hcDAF-12 act: 6.7*; LXRb hcDAF ctr: 0; hcDAF12 conf: 5

How did COC(=O)[C@]12C[C@H](CC(=O)N3CCOCC3)C(=O)N(CCc3ccc(OC)c(OC)c3)C1=C[C@H](COCc1ccccc1)O[C@@H]2C do in these assays?
hgDAF12 agonist: -3; DAX1 inh-1: -2; ssDAF-12 act: -1; hcDAF-12 act: -3

Bioassay records: PubChem BioAssay, The Scripps Research Institute Molecular Screening Center
